The compounds below were run on murine 3T3 fibroblasts (assay: primary screen, percent viability or growth; higher = less effect of the substance).
Protocol: Similarly, for measuring the cytotoxicity concentration (CC50) for 3T3 fibroblast cells, cultures were incubated with drugs for 72 hours and developed using Alamar Blue (Alamar Biosciences Inc, Sacramento, CA) as previously described.

| SMILES | Mammalian (3T3) cell % growth at 10 uM [%] |
| --- | --- |
| COC(=O)C1(C)CCC2(C)CCC3(C)C4=CC=C5C(=CC(=O)C(O)=C5C)C4(C)CCC3(C)C2C1 (stereo not shown) | 0.6 |
| C=C1C(=O)O[C@H]2[C@H]1CC/C(C)=C/CC[C@@]1(C)O[C@@H]21 | 0.7 |
| O=c1c(O)c(-c2ccc(O)c(O)c2)oc2c(O)c(O)cc(O)c12 | 54.6 |
| O=c1c(O)c(-c2ccccc2)oc2ccccc12 | 85.7 |
| CN(C)C(=S)SSC(=S)N(C)C | 0.3 |
| CCCCCCCCCCCCCC(=O)O[C@@H]1[C@@H](C)[C@@]2(O)[C@@H](C=C(CO)C[C@]3(O)C(=O)C(C)=C[C@@H]23)[C@@H]2C(C)(C)[C@]12OC(C)=O | 89.2 |
| N=C(N)c1ccc(OCCCCCOc2ccc(C(=N)N)cc2)cc1.O=S(=O)(O)CCO | 94.8 |
| CC(C1OC(C)(C)C(O)C1O)C1CCC2(C)C3=CCC4C(C)(C)C(=O)CCC4(C)C3CCC12C (stereo not shown) | 92.7 |
| CCCCc1oc2ccccc2c1C(=O)c1cc(I)c(OCCN(CC)CC)c(I)c1.Cl | 86.7 |
| CCN(CC)Cc1cc(Nc2ccnc3cc(Cl)ccc23)ccc1O | 24.4 |
| CC(=O)OC1CC2C(C)(C)C(=O)C3OC3C2(C)C2CCC3(C)C(c4ccoc4)OC(=O)C4OC43C12C (stereo not shown) | 73.4 |
| C=C1c2c(Cl)ccc(O)c2C(O)=C2C(=O)[C@]3(O)C(=O)/C(=C(/N)O)C(=O)[C@@H](N(C)C)[C@@H]3[C@@H](O)[C@H]12.O=C(O)c1cc(S(=O)(=O)O)ccc1O | 60.9 |
| CC(=O)Oc1ccc2c(c1)CCC1C2CCC2(C)C1CC(OC(C)=O)[C@@H]2OC(C)=O (stereo partly shown) | 60.7 |
| CC1(C)C=CC(=O)C2(C)C1CC(=O)C1(C)C2CCC2(C)C(c3ccoc3)OC(=O)C3OC321 (stereo not shown) | 100 |
| O=C(O)/C=C/c1ccc(O)c(O)c1 | 2.5 |
| C=CC(C1=CC(=O)C(OC)=CC1=O)c1ccc(OC)cc1 (stereo not shown) | 1.2 |
| CCN(CC)CCCC(C)Nc1c2ccc(Cl)cc2nc2ccc(OC)cc12.Cl.Cl (stereo not shown) | 5.3 |

| SMILES | Mammalian (3T3) cell % growth at 10 uM [%] |
| --- | --- |
| CC[C@@H]1/C=C/C=C/C[C@H](C)[C@@H](O)[C@](C)(O)C(=O)[C@H](C)[C@@H](O)[C@H](C)C(=O)[C@H](C)[C@@H](O)[C@H](C)/C=C/C(=O)O[C@H]2[C@@H](C)[C@@H](CC1)O[C@@]1(CC[C@@H](C)[C@@H](C[C@@H](C)O)O1)[C@@H]2C | 57.7 |
| Cc1coc2c1C(=O)C(=O)c1c-2ccc2c1CCCC2(C)C | 44.3 |
| NC(=O)c1cc([N+](=O)[O-])cc([N+](=O)[O-])c1 | 97.2 |
| CNc1ccccc1C(=O)N1CCc2c([nH]c3ccccc23)C1=O | 75.7 |
| COc1ccc(-c2cc(=O)c3c(O)cc(O)cc3o2)cc1 | 77.4 |
| CSc1ccc2c(c1)C(N1CCN(C)CC1)Cc1ccccc1S2.O=C(O)/C=C\C(=O)O (stereo not shown) | 69.6 |
| C[C@H]1COC2=C1C(=O)C(=O)c1c2ccc2c1CCCC2(C)C | 87 |
| C=C1C(=O)C23C(O)C1CCC2C12COC3(O)C(O)C1C(C)(C)CCC2O (stereo not shown) | 0.2 |
| CC(=O)OC1CCC2(C)C(CC(OC(C)=O)C3(C)C2CCC2(C)C(c4ccoc4)OC(=O)C4OC423)C1(C)C (stereo not shown) | 96.7 |
| CC1(C)C(=O)C=CC2(C)C1CC(O)C1(C)C2CCC2(C)C(c3ccoc3)OC(=O)C3OC321 (stereo not shown) | 76 |
| Cl.Cl.O=C1c2c(O)ccc(O)c2C(=O)c2c(NCCNCCO)ccc(NCCNCCO)c21 | 14 |
| COC(=O)CC1C(C)(C)C(OC(C)=O)C2C(OC(C)=O)C34OC2(O)C1(C)C3CCC1(C)C4=CC(=O)OC1c1ccoc1 (stereo not shown) | 89.7 |
| CN(C)CCCN1c2ccccc2Sc2ccc(Cl)cc21 | 99.3 |
| Oc1ccc2c(c1)OC[C@]1(O)Cc3cc(O)c(O)cc3[C@H]21 | 3.6 |
| COc1c(O)cc2oc3cc(O)c(CC=C(C)C)c(O)c3c(=O)c2c1CC=C(C)C | 5.5 |
| O=c1[nH]c2ccccc2n1C1CCN(CCCC(c2ccc(F)cc2)c2ccc(F)cc2)CC1 | 8.1 |
| Nc1ccn([C@@H]2O[C@H](CO)[C@@H](O)[C@@H]2O)c(=O)n1 | 48.4 |
